Source: PubChem BioAssay (National Center for Advancing Translational Sciences (NCATS))
Only some compounds are listed: those with a hit (about 16% of all), similar ones and a draw of the others.
miR-21 act: qHTS Assay for Modulators of miRNAs and/orActivators of miR-21; 340,000 tested, under 10 active; Potency, µM (series often up to 38.3 µM), most hits filed as activators; HeLa miR-21 FLuc reporter, luciferase, 48 h;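 further: miR-21 action dims this reporter so a rising signal means less miR-21 action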
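HeLa cells stably expressing CMV-driven firefly luciferase with a downstream miR-21 binding sequence, endogenously expressing miR-21, were treated with titrations (up to about 40uM final) for 48 hours at 37 degree Celsius. Luciferase luminescence was read after lysis.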
TDP1 block: qHTS Assay for Inhibitors of Tyrosyl-DNA Phosphodiesterase (TDP1); Tyrosyl-DNA phosphodiesterase 1 (Homo sapiens), Q9NUW8; recombinant TDP1, AlphaScreen DNA substrate cleavage; Potency, µM (doses to about 130 µM), usual class: inhibitors; hit rate 0.28% among 350,000; AID 485290, 2010; further: nearly all actives have a fitted effect of over 40% in size
Target sequence (Q9NUW8 whole entry, looked up): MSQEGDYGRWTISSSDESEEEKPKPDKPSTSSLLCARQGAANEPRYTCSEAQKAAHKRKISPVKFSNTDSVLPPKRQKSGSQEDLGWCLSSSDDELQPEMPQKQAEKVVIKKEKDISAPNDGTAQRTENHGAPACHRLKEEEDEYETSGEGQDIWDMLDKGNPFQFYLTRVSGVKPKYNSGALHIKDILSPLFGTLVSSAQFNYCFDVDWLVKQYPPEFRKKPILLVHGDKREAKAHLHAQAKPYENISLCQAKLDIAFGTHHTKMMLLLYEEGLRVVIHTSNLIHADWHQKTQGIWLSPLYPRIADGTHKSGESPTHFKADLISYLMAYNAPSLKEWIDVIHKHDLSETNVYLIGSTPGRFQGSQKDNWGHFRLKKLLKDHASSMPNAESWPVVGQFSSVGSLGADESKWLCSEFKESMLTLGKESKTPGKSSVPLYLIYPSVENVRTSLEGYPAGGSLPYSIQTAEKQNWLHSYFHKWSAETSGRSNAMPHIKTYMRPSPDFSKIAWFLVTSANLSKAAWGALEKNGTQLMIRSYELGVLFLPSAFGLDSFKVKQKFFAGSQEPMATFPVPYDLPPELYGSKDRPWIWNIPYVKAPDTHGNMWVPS
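Compounds were preincubated with Tdp1 (1 nM final) for 15 min at room temperature before substrate (15 nM final) started a 5 min reaction; beads (10 ug/ml final) were then added for 10 min before AlphaScreen detection.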
TDP1 cell CPT: qHTS for Inhibitors of human tyrosyl-DNA phosphodiesterase 1 (TDP1): qHTS in cells in presence of CPT | chicken DT40 Tdp1-/-;hTDP1 cells + 20 nM CPT, ATP luminescence, 48 h | hit rate 12% among 420,000 | AID 686979, 2013 | Potency, µM (doses to about 46.2 µM), hits mostly inhibitors; further: nearly all actives have a fitted effect of over 55% in size
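Chicken DT40 Tdp1-/- cells complemented with human TDP1, 400 cells/well, exposed to compounds plus 20 nM camptothecin for at least 48 h at 37 C; viability read as ATP content by CellTiter-Glo luminescence.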
uPA generation: qHTS for Inhibitors of Cell Surface uPA Generation; AID 540303, 2011; cell surface uPA generation assay, qHTS; Potency, µM (top dose mostly 38.3 µM), hits mostly inhibitors; hit rate 0.31% among 330,000; active means well fitted inhibition curve with a large enough effect; inconclusive means small, poorly fitted or top-dose-only effect; inactive means no such curve, though single readings can be large or run the other way; tested in mouse RAW 264.7 cells; further: nearly all actives have a fitted effect of over 55% in size
TDP1 cell noCPT: qHTS for Inhibitors of human tyrosyl-DNA phosphodiesterase 1 (TDP1): qHTS in cells in absence of CPT; DT40 Tdp1-/- hTDP1 cells, no CPT, ATP luminescence, 48 h; Potency, µM (series often up to 46.2 µM), most hits filed as inhibitors; hit rate 15% among 420,000; AID 686978, 2013; further: nearly all actives have a fitted effect of over 55% in size
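Growth kinetics read by CellTiter-Glo luminescence after ≥48 hr at 37 °C. Cells: DT40 Tdp1-/- stably carrying human TDP1, 400 per well, compound exposure in the absence of CPT (DMSO vehicle).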
Numbers stand for hits; . = inactive; ? = inconclusive; / = no result given. Unless noted, the call rests on the fitted dose curve; in most records, active means well fitted curve in the direction sought with a large enough effect; inconclusive means small, poorly fitted or top-dose-only effect, or another doubt; inactive means no such curve, though single readings can be large; an effect the other way counts as inactive or inconclusive.

SMILES	miR-21 act	TDP1 block	TDP1 cell CPT	uPA generation	TDP1 cell noCPT
Oc1ccccc1Nc1nc(NCc2ccco2)c2ccccc2n1	.	.	16µM	.	21µM
CCOc1ccc(NC(=O)c2sc3nc4c(c(-c5ccccc5)c3c2N)C(=O)CC(C)(C)C4)cc1	.	/	?	/	.
COC(=O)c1c(C)nc(C)c(C(=O)OC)c1-c1cccs1	.	.	.	.	.
Cn1c(/C=N/Nc2nc3ccccc3[nH]2)nc2ccccc21	.	.	?	.	29µM
CCC(C)Sc1ccc([C@H]2N[C@@](C)(C(=O)OC)[C@H]3C(=O)N(CC)C(=O)[C@@H]23)cc1 (stereo not given in full)	/	.	16.4µM	.	18.4µM
CCOc1ccc(OCC)c(NC(=O)C2CCN(S(=O)(=O)c3cn(C)cn3)CC2)c1	.	.	.	/	.
C[C@H](NC(=O)c1nc[nH]c1C(=O)N1CCN(c2ccccc2)CC1)C(=O)OCc1ccccc1	.	/	18.4µM	.	?
NC(=O)C1CC(=O)N(c2ccc(OCc3ccc(Cl)cc3Cl)cc2)C1 (stereo not given)	.	.	.	.	.
CCOC(=O)c1nc(N2CCN(C(=O)OCC)CC2)c2c3c(sc2n1)CCCC3	.	.	16µM	.	26µM
Cc1cccc(CN2CCN(C3CN(Cc4cn(Cc5cccc(C(F)(F)F)c5)nn4)S(=O)(=O)C3)CC2)c1 (stereo not given)	/	/	?	/	21µM
CC(=O)NCCNC(=O)C1(C)Cc2c(-c3cccc(C(F)(F)F)c3)ccnc2O1 (stereo not given)	/	/	.	/	.
CS(=O)(=O)N(CC(=O)Nc1cccc([N+](=O)[O-])c1)c1ccccc1	.	.	.	.	.
O=C(Nc1ccccc1)c1cc(C2CCCN(C(=O)C/C=C/c3ccccc3)C2)on1 (stereo not given)	/	/	?	/	21µM
CO/N=C/c1ccc(N2CCN(C(=O)c3cccc(C(F)(F)F)c3)CC2)c([N+](=O)[O-])c1	.	.	15µM	/	21µM
O=C(c1ccc2c(=O)n3c(nc2c1)CCCCC3)N1CCN(c2ccc(F)cc2)CC1	.	.	.	.	?
CN(C)c1ccc(/C=C/C(=O)c2cccnc2)cc1	.	/	.	.	.
CCOc1ccccc1NC(=O)CSc1nc2ccccc2c2nc(CCn3cncc3C)nn12	.	.	?	/	23.1µM
Cc1ccc(NC(=O)CCN2C(=O)NC3(CCCC3)C2=O)cc1S(=O)(=O)N1CCOCC1	/	.	.	.	.
CSCC[C@H](NC(=O)[C@H](CC(C)C)NC(=O)CNC(=O)[C@@H]1CCCN1C(=O)[C@H](Cc1ccccc1)NC(=O)[C@H](Cc1ccccc1)NC(=O)[C@H](CC(=O)O)NC(=O)[C@H](Cc1cnc[nH]1)NC(=O)[C@H](CCSC)NC(=O)[C@@H](N)CC(=O)O)C(N)=O	/	.	/	/	/
Cc1nn(C)c(C)c1S(=O)(=O)N1CCCC(C(=O)N2CCN(c3ccc(Cl)cc3)CC2)C1 (stereo not given)	.	.	12µM	.	6.5µM
COc1ccccc1NC(=O)Cn1c(=O)n(Cc2ccco2)c(=O)c2oc3ccccc3c21	.	.	?	/	15µM
O=C(c1ccccc1Br)N(Cc1ccccc1)c1ccccc1	.	.	20.6µM	.	11.6µM
CC(NCc1cccc(S(=O)(=O)N(C)C)c1)c1ccc(F)cc1 (stereo not given)	.	.	.	.	.
COc1ccc(C(=O)/C=C/c2ccc(OC3CSC3)cc2)cc1OC	.	.	?	.	18.4µM
Cc1cc(C)c2cc(C(=O)Nc3ccccc3)[nH]c2c1	.	.	.	.	.
SMILES	miR-21 act	TDP1 block	TDP1 cell CPT	uPA generation	TDP1 cell noCPT
COc1ccc(Cc2nnc(SCC(=O)N3CCN(c4ccccc4)CC3)o2)cc1	.	.	23µM	/	23µM
Cc1nn(-c2ccc(F)cc2)c(Cl)c1/C=N/NC(=O)c1ccc(O)cc1	.	.	.	.	.
CC1CC(Nc2ccccc2)c2ccccc2N1C(=O)c1ccccc1F (stereo not given)	.	/	1.8µM	?	1µM
Cc1ccc2nc(NC(=O)c3cc(-c4ccco4)nc4ccccc34)sc2c1	.	.	?	.	?
S=C(c1ccc(-c2cc(Cl)ccc2Cl)o1)N1CCOCC1	.	.	.	.	.
CCOc1ccc(CCNC(=O)c2ccc(CS(=O)Cc3cccc(Cl)c3)o2)cc1 (stereo not given)	.	.	?	.	15µM
CC(C)c1ccc(Nc2ncnc3c2c(-c2ccccc2)cn3-c2ccccc2)cc1	.	.	3.66µM	/	?
O=C(N/N=C/c1cc([N+](=O)[O-])ccc1O)C12CC3CC(CC(C3)C1)C2	.	.	?	.	23µM
